“And” between values parts separate entries of the source, which are not always exact repeats. Identical values can stand only once. In all, about 16,000 compounds went through this assay and about 2,600 (16%) were called active. Not shown: some 20% with an inconclusive outcome. What follows is part of a selection rich in actives, with near analogues and random picks from the rest. Unmarked numbers belong to inactive results. Calls follow the shape of the dose curve; as a rule, active = well fitted curve in the direction sought with a large enough effect; inconclusive = small, poorly fitted or top-dose-only effect, or effect the other way; inactive = no such curve, though single readings can be large or run the other way.
% is scaled to controls: 0 for no effect and ±100 for the full control effect.

This assay deals with Cytochrome P450 2D6 (Homo sapiens) (UniProt P10635). Kind of assay: Cytochrome panel assay with activity outcomes. To be noted: recombinant CYP, pro-luciferin dealkylation, luminescence, p450-cyp2d6; series mostly up to 57.1 µM; activity, negative = inhibition: at the top concentration.
Chain of Cytochrome P450 2D6 (Homo sapiens) (P10635 whole entry, looked up): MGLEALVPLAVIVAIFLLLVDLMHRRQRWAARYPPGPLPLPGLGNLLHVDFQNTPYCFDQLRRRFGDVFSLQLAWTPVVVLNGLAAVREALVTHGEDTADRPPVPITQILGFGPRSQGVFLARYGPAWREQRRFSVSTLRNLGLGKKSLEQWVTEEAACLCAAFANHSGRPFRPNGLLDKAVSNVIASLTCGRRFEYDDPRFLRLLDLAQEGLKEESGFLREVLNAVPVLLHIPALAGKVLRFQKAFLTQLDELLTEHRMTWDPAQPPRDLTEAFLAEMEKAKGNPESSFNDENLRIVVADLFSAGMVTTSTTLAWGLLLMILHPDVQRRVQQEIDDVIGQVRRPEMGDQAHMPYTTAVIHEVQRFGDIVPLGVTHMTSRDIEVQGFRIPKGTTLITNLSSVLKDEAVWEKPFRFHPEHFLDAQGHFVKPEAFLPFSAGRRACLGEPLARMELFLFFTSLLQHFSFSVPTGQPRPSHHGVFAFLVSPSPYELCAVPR
Consider `NCCc1c[nH]c2ccc(OC(=O)C(=O)O)cc12`, for which the “activity, negative = inhibition” value is -17.3% [at 11.4 µM].
On to `Cc1sc2c(c1C)C(c1ccc(C(C)(C)C)cc1)=NCC(=O)N2CC(=O)Nc1nccs1`, for which the “activity, negative = inhibition” value is -25.8%.
On the same count and under the same terms, for `C[N+](C)(C)[C@H](Cc1c[nH]c(=S)[nH]1)C(=O)O` the value was -8.35% [at 11.4 µM]; for `NC[C@@H](Cc1ccccc1)P(=O)(O)O`, -3.95% [at 11.4 µM].
As a reminder, the AC50 is the midpoint of the concentration-response curve, whichever way the signal moves. Consider `CCNC[C@H](O)c1cccc(O)c1`, for which the “activity, negative = inhibition” value was -3.56% [at 25.6 µM].
As to `Cc1ccc(S(=O)(=O)NCC2CCC(C(=O)N3CCC4(CC3)OCCO4)CC2)cc1` (stereo not drawn), the “activity, negative = inhibition” value was 5.05%.
As for `COc1cccc(-n2c(O)c(C=NCCN3CCOCC3)c(=O)[nH]c2=O)c1`, the “activity, negative = inhibition” value is -36.7%.
On the same count and under the same terms, the result for `COc1cc2c3cc1Oc1cc(ccc1O)C[C@@H]1c4c(cc(OC)c(O)c4Oc4cccc(c4)C[C@H]3N(C)CC2)CC[N+]1(C)C` reads 2.51% [at 25.6 µM]; that for `CN=C(NC#N)NCCSCc1nc[nH]c1C`, 8.36%; that for `CCN1C[C@]2(C)CC[C@H](O)[C@@]34[C@@H]5CC6[C@@H](OC)C[C@@](O)([C@@H]5[C@@H]6O)[C@H](C[C@@H]23)[C@H]14`, 3.42% [at 25.6 µM].
Take `CCCCCCC[n+]1ccc(-c2cc[n+](CCCCCCC)cc2)cc1`: the AC50 was 7.94 µM (active).
Turning to `COC1=CC(=O)O[C@@H](/C=C\c2ccccc2)C1`, the activity, negative = inhibition is 0.589% [at 25.6 µM].
Turning to `CC1=C(O)C(=O)[C@H]2O[C@@H]2C1=O`, the “activity, negative = inhibition” value is 3.35%.
For the compound `NS(=O)(=O)C[C-]1C=C[CH]([Sb-]([Cl])([Cl])([Cl])([Cl])[Cl])C=C1.c1ccncc1` (stereo not drawn), the activity, negative = inhibition is 7.69% [at 11.4 µM].
Same read-out and setting: for `CC(=O)O/C(=C1/C[C@H]2[C@@H]3CC=C4C[C@@H](OC(C)=O)CC[C@]4(C)[C@@H]3CC[C@]2(C)C1=O)C(F)(F)F` the value was -5.95% [at 11.4 µM]; for `CC(=O)Nc1ccccc1C(=O)OCc1ccc(C(=O)c2ccccc2)cc1`, 0.604%.
Turning to `N[C@@H](Cc1cc(Br)c(O)c(Br)c1)C(=O)O`, the activity, negative = inhibition was 10.2% [at 11.4 µM].
On to `Oc1ccc2c3c1O[C@H]1c4[nH]c5c(c4C[C@@]4(O)[C@@H](C2)N(CC2CC2)CC[C@]314)C[C@]1(O)[C@H]2Cc3ccc(O)c4c3[C@@]1(CCN2CC1CC1)[C@@H]5O4`, for which the “activity, negative = inhibition” value was -4.33%.
The same measure, in the same setting: the result for `CCC1(CCSC(=N)N)C(=O)NC(=O)NC1=O` reads 12.5% [at 11.4 µM].
For `Cc1ccc(N2C(=O)/C(=C/N3CCN(C(=O)c4ccco4)CC3)C(=O)NC2=S)cc1C`, the AC50 is 0.0282 µM (active).
On to `CN1[C@@H]2CC[C@H]1CC(O[C@@H](c1ccccc1)c1ccc(Cl)cc1)C2` (stereo partly drawn), for which the AC50 is 1.26 µM (active) and 1.58 µM (active).
Take `c1ccc2c(c1)-c1ccccc1C2N1CC2CCC(CC2)C1`: the AC50 was 3.98 µM (active).
On to `C=Cn1ccnc1P(=S)(c1nccn1C=C)C1CCCCC1`, for which the “activity, negative = inhibition” value was 15.2%.
On to `c1cncc([C@@H]2CCCCN2)c1`, for which the “activity, negative = inhibition” value is -6.82% [at 25.6 µM].
For `C[C@@H]1[C@@H]2Cc3ccc(O)cc3[C@@]1(C)CCN2CC1CC1`, the AC50 is 31.6 µM (active).
On to `O=C(CNS(=O)(=O)c1cccs1)N1CCC2(CC1)OCCO2`, for which the AC50 result is “inactive”.
`CC1CN=C(Nc2cccc3ccccc23)S1` (stereo not drawn): the AC50 was 11.2 µM (active).
Consider `c1ccc(C[C@@H](c2ccccc2)N2CCCCC2)cc1`, for which the AC50 is 2 µM (active).
The same measure, in the same setting: for `c1ccc2c(N3CCNCC3)cccc2c1` the value was 15.8 µM (active).
On the same count and under the same terms, the result for `Clc1ccccc1-c1cncnc1NCCc1cnc[nH]1` reads 3.98 µM (active).
As to `O=C(O)Cc1cnc[nH]1`, the “activity, negative = inhibition” value was -2.85%.
Turning to `CC1(C)N=C(N)N=C(N)N1c1cccc(C(=O)Nc2ccc(S(=O)(=O)F)cc2)c1`, the AC50 was 2 µM (active).
For `CN(C)C(=O)Oc1cc(OC(=O)N(C)C)cc([C@@H](O)CNC(C)(C)C)c1`, the AC50 was 7.94 µM (active).
`C[C@]12CC[C@@H]3C(=CCc4cc(O)ccc43)[C@@H]1CCC2=O`: the activity, negative = inhibition was -5.94% [at 25.6 µM].
`CC(=O)OC1N=C(c2ccccc2)c2cc(Br)ccc2N(C)C1=O` (stereo not drawn): the “activity, negative = inhibition” value is -17.4%.
As for `O=C(Oc1ccc(S(=O)(=O)F)cc1F)c1ccccc1Cl`, the “activity, negative = inhibition” value is 12.8% [at 11.4 µM].
On to `CCCc1cc2c(n1Cc1ccc(C)cc1)C(C)C1CN(C(=O)c3ccccc3)C(C)(C(=O)OC)C21` (stereo not drawn), for which the “activity, negative = inhibition” value was -18%.
Take `CCCCn1c(O)c(C(CC)=NCc2ccc(F)cc2)c(=O)[nH]c1=O`: the “activity, negative = inhibition” value is -4.9%.
Same read-out and setting: the result for `C[C@@H]1CC[C@@H]2N(C1)C[C@H]1[C@@](O)([C@H](O)C[C@]3(O)[C@H]4CC[C@H]5[C@]6(O)O[C@]4(C[C@]13O)[C@@]5(C)CC[C@@H]6O)[C@@]2(C)O` reads 10.1% [at 11.4 µM]; that for `CC[C@H](C(=O)[C@H](C)[C@H](O)[C@H](C)CCc1ccc(C)c(O)c1C(=O)O)[C@H]1O[C@](CC)([C@@H]2CC[C@@](O)(CC)[C@H](C)O2)C[C@H]1C`, 1.12% [at 25.6 µM].
Same read-out and setting: for `COc1cc2c(cc1OC)[C@]13CC[N@+]4(C)CC5=CCO[C@H]6CC(=O)N2[C@@H]1[C@@H]6[C@@H]5C[C@]34O` the value was -2.44% [at 11.4 µM].
For the compound `Cc1ccc(CCN2CC(C(=O)N3CCC4(CC3)OCCO4)CC2=O)cc1` (stereo not drawn), the “activity, negative = inhibition” value was 5.9%.
As to `O=C(c1cc2cc3ccc(Cl)cc3nc2o1)N1CCC2(CC1)OCCO2`, the “activity, negative = inhibition” value is -14.3%.

The values are drawn from PubChem BioAssay AID1851 (National Center for Advancing Translational Sciences (NCATS), 2009).
